Laboratory results from PubChem BioAssay (EPA / NIEHS).
Several values for one entry are separate records, joined by “and”; a condition that tells them apart may be missing. Equal values may be shown once. Records with an inconclusive call do not appear. Some structures have more than one record in an assay (separate samples or runs), and their calls can disagree. Activity calls are given as the source filed them. Rule for the calls, unless noted: active = hit-call score of the fitted dose curve at least 0.9, where 1 is the maximum; inactive = score below 0.9.

Key:
CD69, CD69 (gene 969) = experiment: BSK_LPS_CD69: BioMAP Diversity Plus: LPS Assay for CD69 Biomarker Activity (AID 2284303); conditions: primary human HUVEC with PBMC
In short: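 Human umbilical vein endothelial cells co-cultured with PBMC under LPS stimulation, chemical exposure 24 h; cell-surface CD69 measured by ELISA and fitted in the positive direction versus DMSO.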

TTR (gene 7276) = experiment: CCTE_GLTED_hTTR_0.5uM: CCTE's human Transthyretin (hTTR) Inhibition Assay, with 0.5uM TTR, Great Lakes Toxicology and Ecology Division (GLTED) Lab (AID 2284320)
In short: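 Cell-free displacement assay in which human TTR at 0.5 uM was incubated with test chemical for 2 h. Displacement of the ANSA probe was read by fluorescence at 380 nm excitation/475 nm emission. Loss of signal was fitted in the positive direction versus DMSO.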

[1] = CCTE_Mundy_HCI_iCellGluta_NOG_NeuronCount: CCTE's Neurite Outgrowth Assay in iCellGluta cells for Neuron Count, Mundy Lab (AID 2284340; active = hit-call score of the fitted dose curve at least 0.9, where 1 is the maximum;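 note: cells fixed about 48 h after compound addition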)
In short: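 Neuron count read by automated high-content imaging of Hoechst 33342 and betaIII-tubulin/Alexa Fluor-488 labelling in human iPSC glutamatergic neurons. Activity fitted relative to DMSO.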

[2] = CCTE_Mundy_HCI_iCellGluta_NOG_NeuriteCount: CCTE's Neurite Outgrowth Assay in iCellGluta cells for Neurite Count, Mundy Lab (AID 2284342; active = hit-call score of the fitted dose curve at least 0.9, where 1 is the maximum;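 note: chemical exposure about 48 hours starting 2 hours after plating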)
[3] = Tanguay_ZF_120hpf_MO24: Oregon State University Tanguay Lab 24 Hour Post-fertilization zebrafish Assay for Mortality (AID 2284389)
In short: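 Dechorionated wild-type zebrafish embryos, 1 per well, statically exposed from 6 hpf at 28C, 0.64% DMSO final. Mortality scored as binary present/absent at 24 hpf by brightfield microscopy, relative to DMSO.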

[4] = CCTE_Mundy_HCI_iCellGluta_NOG_NeuriteLength: CCTE's Neurite Outgrowth Assay in iCellGluta cells for Neurite Length, Mundy Lab (AID 2284318; active = hit-call score of the fitted dose curve at least 0.9, where 1 is the maximum)
In short: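 Automated high-content imaging of betaIII-tubulin (Alexa Fluor-488) and Hoechst-stained cells gave neurite length, normalized to the DMSO baseline.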

IYD (gene 389434) = experiment: CCTE_GLTED_hIYD: CCTE's human Iodotyrosine Deiodinase (xIYD) Inhibition Assay, Great Lakes Toxicology and Ecology Division (GLTED) Lab (AID 2284317; active = hit-call score of the fitted dose curve at least 0.9, where 1 is the maximum;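 note: cell-free human IYD enzyme made in baculovirus insect cells; iodide freed from monoiodotyrosine measured by cerium arsenite color change at 420 nm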)
In short: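 Absorbance change at 420 nm from the iodide-catalysed cerium-arsenic reaction reports free iodide released by human IYD from monoiodotyrosine. Enzyme, substrate and chemical are incubated 3 h; loss of signal is fitted relative to DMSO baseline.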

SERPINA7 (gene 6906) = experiment: CCTE_GLTED_hTBG: CCTE's human Thyroxine-binding Globulin (TBG) Inhibition Assay, Great Lakes Toxicology and Ecology Division (GLTED) Lab (AID 2284343; active = hit-call score of the fitted dose curve at least 0.9, where 1 is the maximum;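 note: active chemicals lower fluorescence versus DMSO baseline by displacing probe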)
Experimental: CCTE_GLTED_hTBG is a cell-free, single-readout assay designed to test the chemicals' ability to displace T4 from the human thyroxine-binding globulin (TBG) protein. TBG is incubated in presence of test chemical for 2 hours during which disrupting chemicals displace ANSA from the TBG protein. Results read fluorescence at 380 excitation and 475 emission.CCTE_GLTED_hTBG is the assay component measured from the CCTE_GLTED_hTBG assay. It is designed to make measurements of fluorescent polarization, using a form of binding reporter, as detected with Fluorescence signals by Fluorescence technology.Data from the assay component CCTE_GLTED_hTBG was analyzed at the assay endpoint CCTE_GLTED_hTBG in the positive analysis fitting direction relative to DMSO as the negative control and baseline of activity. Using a type of binding reporter, loss-of-signal activity can be used to understand a chemical's ability to displace T4 from thyroxine-binding globulin. To generalize the intended target to other relatable targets, this assay endpoint is annotated to the 'transporter' intended target family, where the subfamily is 'hormone carrier protein'.
Human transthyretin (TTR) assay, developed at Great Lakes Toxicology and Ecology Division (GLTED) within the EPA's Center for Computational Toxicology and Exposure (CCTE), is designed to test the chemicals' ability to displace T4 from the TTR protein. TTR (0.5uM) is incubated in presence of test chemical for 2 hours during which disrupting chemicals displace ANSA from the TTR protein. Results read fluorescence at 380 excitation and 475 emission.

[5] = Tanguay_ZF_120hpf_DP24: Oregon State University Tanguay Lab 24 Hour Post-fertilization zebrafish Assay for Delayed Development (AID 2284390)
In short: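 Dechorionated 5D wild-type zebrafish embryos exposed statically from 6 hpf, one per well, 0.64% DMSO final, 28 C, sealed and dark. Developmental progression scored at 24 hpf by brightfield as binary present/absent; dead embryos excluded.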

Structure (SMILES): CC(C)(C)C(=O)CC(=O)C(F)(F)C(F)(F)C(F)(F)F
- outcome (CD69, CD69 (gene 969)): inactive
- outcome (TTR (gene 7276)): inactive
- outcome [1]: inactive
- outcome [2]: inactive
- outcome [3]: inactive

Structure (SMILES): C=C(C)C(=O)OCC(F)(F)C(F)(F)C(F)(F)F
- outcome (CD69, CD69 (gene 969)): inactive
- outcome [4]: inactive
- outcome [1]: inactive
- outcome [2]: inactive
- outcome [3]: inactive

Structure (SMILES): FC(F)(I)C(F)(F)C(F)(F)C(F)(F)I
- outcome (CD69, CD69 (gene 969)): inactive
- AC50 (TTR (gene 7276)): 3.74 µM (active)

Structure (SMILES): O=P(O)(O)OCCC(F)(F)C(F)(F)C(F)(F)C(F)(F)C(F)(F)C(F)(F)F
- outcome (CD69, CD69 (gene 969)): inactive
- outcome [4]: inactive
- outcome [1]: inactive
- outcome [2]: inactive
- outcome [3]: inactive

Structure (SMILES): O=C(CC(=O)C(F)(F)C(F)(F)F)C(F)(F)F
- outcome (CD69, CD69 (gene 969)): inactive
- outcome [4]: inactive
- AC50 (TTR (gene 7276)): 3 µM (active)
- outcome [1]: inactive
- outcome [2]: inactive
- outcome [3]: inactive

Structure (SMILES): O=C(O)C(F)(F)C(F)(F)OC(F)(F)F
- outcome (CD69, CD69 (gene 969)): inactive
- outcome [4]: inactive
- AC50 (TTR (gene 7276)): 31.7 µM (active)
- outcome [1]: inactive
- outcome [2]: inactive
- outcome [3]: inactive

Structure (SMILES): OCC(F)(F)C(F)(F)C(F)(F)C(F)F
- outcome (CD69, CD69 (gene 969)): inactive
- outcome [4]: inactive
- outcome [1]: inactive
- outcome [2]: inactive
- outcome [3]: inactive

Structure (SMILES): O=C(O)C(F)(F)C(F)(F)C(F)(F)C(F)(F)C(F)(F)C(F)(F)C(F)(F)C(F)(F)C(F)(F)C(F)(F)C(F)(F)C(F)(F)F
- outcome (CD69, CD69 (gene 969)): inactive
- AC50 (TTR (gene 7276)): 11.6 µM (active)
- outcome [3]: inactive

Structure (SMILES): N=C(N)C(F)(F)C(F)(F)C(F)(F)C(F)(F)C(F)(F)C(F)(F)C(F)(F)F
- AC50 (CD69, CD69 (gene 969)): 45 µM (active) and 14.9 µM (active)
- outcome [4]: inactive
- AC50 (TTR (gene 7276)): 4.85 µM (active)
- outcome [1]: inactive
- outcome [2]: inactive
- outcome [3]: inactive

Structure (SMILES): OCC(F)(F)C(F)(F)C(F)(F)F
- outcome (CD69, CD69 (gene 969)): inactive
- outcome [4]: inactive
- outcome [1]: inactive
- outcome [2]: inactive
- outcome [3]: inactive

Structure (SMILES): FC(F)(F)C(F)(F)C(F)(F)C(F)(F)C(F)(F)C(F)(F)CC1CO1 (centres undefined)
- outcome (CD69, CD69 (gene 969)): inactive
- outcome [4]: inactive
- outcome [1]: inactive
- outcome [2]: inactive
- outcome [3]: inactive

Structure (SMILES): Cc1ccc(S(=O)(=O)OCC(F)(F)C(F)(F)C(F)(F)C(F)(F)C(F)(F)C(F)F)cc1
- AC50 (CD69, CD69 (gene 969)): 7.94 µM (active)
- outcome (CD69, CD69 (gene 969)): inactive
- outcome [3]: inactive

Structure (SMILES): O=C(O)C(F)(F)C(F)(F)C(F)(F)C(F)(F)C(F)(F)C(F)(F)C(F)(F)C(F)(F)C(F)(F)C(F)F
- AC50 (CD69, CD69 (gene 969)): 37.8 µM (active) and 27.9 µM (active)
- AC50 (IYD (gene 389434)): 73.5 µM (active)
- AC50 (TTR (gene 7276)): 1.03 µM (active)
- outcome [3]: inactive

Structure (SMILES): CCCCCCOC(=O)c1ccccc1O
- AC50 (CD69, CD69 (gene 969)): 39.4 µM (active) and 46.4 µM (active)

Structure (SMILES): FC(F)(F)C(F)(F)C(F)(F)C(F)(F)C(F)(F)C(F)(F)CCS
- outcome (CD69, CD69 (gene 969)): inactive

Structure (SMILES): OCCCC(F)(F)C(F)(F)C(F)(F)C(F)(F)C(F)(F)C(F)(F)C(F)(F)F
- AC50 (CD69, CD69 (gene 969)): 52.1 µM (active) and 51.7 µM (active)
- outcome [4]: inactive
- outcome [1]: inactive
- outcome [2]: inactive
- outcome [3]: inactive

Structure (SMILES): FC(F)(Br)C(F)(F)C(F)(F)C(F)(F)C(F)(F)C(F)(F)Br
- outcome (CD69, CD69 (gene 969)): inactive

Structure (SMILES): FC(F)(F)C(F)(F)C(F)(F)C(F)(F)C(F)(F)CCI
- outcome (CD69, CD69 (gene 969)): inactive
- AC50 (TTR (gene 7276)): 18.6 µM (active)
- AC50 (SERPINA7 (gene 6906)): 27 µM (active)
- outcome [3]: inactive

Structure (SMILES): FC(F)(F)C(F)(F)C(F)(F)CI
- outcome (CD69, CD69 (gene 969)): inactive
- outcome [4]: inactive
- outcome [1]: inactive
- outcome [2]: inactive
- outcome [3]: inactive
- outcome [5]: inactive

Structure (SMILES): C=CC(=O)OCC(F)(F)C(F)(F)C(F)(F)C(F)(F)COC(=O)C=C
- AC50 (CD69, CD69 (gene 969)): 8.63 µM (active) and 9.41 µM (active)
- outcome [4]: inactive
- AC50 (TTR (gene 7276)): 0.886 µM (active)
- outcome [1]: inactive
- outcome [2]: inactive
- AC50 (SERPINA7 (gene 6906)): 18.2 µM (active)
- AC50 [3]: 28.3 µM (active)

Structure (SMILES): FC(F)(F)C(F)(F)C(F)(F)C(F)(F)C(F)(F)C(F)(F)C(F)(F)C(F)(F)CCS
- outcome (CD69, CD69 (gene 969)): inactive
- outcome [4]: inactive
- AC50 [1]: 5 µM (active)
- outcome [2]: inactive
- outcome [3]: inactive

Structure (SMILES): OCC(F)(F)C(F)(F)C(F)(F)C(F)(F)C(F)(F)C(F)(F)F
- outcome (CD69, CD69 (gene 969)): inactive
- AC50 (TTR (gene 7276)): 36.8 µM (active)
- outcome [3]: inactive

Structure (SMILES): O=S(=O)(O)C(F)(F)C(F)(F)C(F)(F)C(F)(F)C(F)(F)C(F)(F)C(F)(F)F
- outcome (CD69, CD69 (gene 969)): inactive
- AC50 (IYD (gene 389434)): 100 µM (active)
- AC50 (TTR (gene 7276)): 0.0773 µM (active)
- outcome [3]: inactive

Structure (SMILES): FC(F)(F)C(F)(F)C(F)(F)C(F)(F)CCI
- outcome (CD69, CD69 (gene 969)): inactive
- outcome [4]: inactive
- AC50 (TTR (gene 7276)): 75 µM (active)
- outcome [1]: inactive
- outcome [2]: inactive
- AC50 (SERPINA7 (gene 6906)): 46.7 µM (active)
- outcome [3]: inactive

Structure (SMILES): O=C(O)C(F)(F)C(F)(F)C(F)(F)C(F)(F)C(F)(F)C(F)(F)C(F)(F)C(F)(F)C(F)(F)C(F)(F)C(F)(F)C(F)(F)C(F)(F)F
- outcome (CD69, CD69 (gene 969)): inactive
- AC50 (TTR (gene 7276)): 10.3 µM (active)
- outcome [3]: inactive

Structure (SMILES): O=C(O)C(F)(F)C(F)(F)C(F)(F)F
- outcome (CD69, CD69 (gene 969)): inactive
- outcome [4]: inactive
- AC50 (TTR (gene 7276)): 31.9 µM (active)
- outcome [1]: inactive
- outcome [2]: inactive
- outcome [3]: inactive

Structure (SMILES): FC(F)(F)C(F)(F)C(F)(F)C(F)(F)C(F)(F)C(F)(F)C(F)(F)C(F)(F)F
- outcome (CD69, CD69 (gene 969)): inactive
- outcome [4]: inactive
- outcome [1]: inactive
- outcome [2]: inactive
- outcome [3]: inactive
- outcome [5]: inactive
